The text below walks through data of PubChem BioAssay (EPA / NIEHS).

The structures appear in SMILES notation. Active and inactive are the calls of the source. How the source made its calls: active means hit-call score of the fitted dose curve at least 0.9, where 1 is the maximum; inactive means score below 0.9.

Read-out in test [1]: Interleukin-8 (IL8), CXCL8 (gene 3576)
Briefly: BSK_hDFCGF_IL8: BioMAP Diversity Plus: hDFCGF Assay for Interleukin-8 (IL8) Biomarker Activity (AID 2283058). To be noted: primary human foreskin fibroblasts; actives raise or lower the signal. In a few lines: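 Primary human foreskin fibroblasts (hDFCGF system) dosed with chemical; IL-8 measured by ELISA 24 hours later. Bidirectional curve fitting relative to DMSO baseline; cytotoxicity tracked in parallel cultures by SRB total protein staining.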

Test [2] can be described thus: BSK_hDFCGF_Proliferation: Cell Proliferation Assessment in the BioMAP Diversity Plus: hDFCGF Assay (AID 2283059).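 Further: curves fitted for both rise and fall of signal versus DMSO baseline.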 As to conditions: primary human foreskin fibroblasts. In a few lines: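 Sub-confluent human foreskin fibroblast cultures receive test chemical […]. Relative cell number is quantified by sulforhodamine B staining (0.1%, after 10% TCA fixation) at 560 nm, with bidirectional fitting referenced to DMSO.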

Read-out in test [3]: Macrophage colony-stimulating factor (MCSF), CSF1 (gene 1435)
Briefly: BSK_hDFCGF_MCSF: BioMAP Diversity Plus: hDFCGF Assay for Macrophage colony-stimulating factor (MCSF) Biomarker Activity (AID 2283060). As to conditions: primary human foreskin fibroblasts; actives raise or lower the signal. In a few lines:
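Human foreskin fibroblast primary cultures; M-CSF measured by ELISA 24 hours after chemical dosing. Bidirectional fitting relative to DMSO, with overt cytotoxicity tracked by parallel SRB total-protein staining (0.1% SRB, 10% TCA fixation, 560 nm).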

Test [4] is described as follows: BSK_hDFCGF_SRB: Viability Assessment in the BioMAP Diversity Plus: hDFCGF Assay (AID 2283061).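 Further: cells exposed to compound for 24 h before the read.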 As to conditions: primary human foreskin fibroblasts. In short, it runs like this:
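Human foreskin fibroblasts in 96-well plates were treated 24 h. Total protein was measured by 0.1% SRB staining after 10% TCA fixation, read at 560 nm. Data were fitted bidirectionally against DMSO.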

Read-out in test [5]: TIMP metallopeptidase inhibitor 1 (TIMP1), TIMP1 (gene 7076)
Briefly: BSK_hDFCGF_TIMP1: BioMAP Diversity Plus: hDFCGF Assay for TIMP metallopeptidase inhibitor 1 (TIMP1) Biomarker Activity (AID 2283062). To be noted: primary human foreskin fibroblasts; actives raise or lower the signal. In a few lines:
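Human foreskin fibroblast primary cultures dosed for 24 h; secreted/surface TIMP-1 quantified by ELISA. Bidirectional curve fitting against DMSO baseline; cytotoxicity tracked in parallel cultures by SRB total-protein staining.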

Read-out in test [6]: Monokine induced gamma interferon (MIG), CXCL9 (gene 4283)
Briefly: BSK_hDFCGF_MIG: BioMAP Diversity Plus: hDFCGF Assay for Monokine induced gamma interferon (MIG) Biomarker Activity (AID 2283063). As to conditions: primary human foreskin fibroblasts; actives raise or lower the signal. In short, it runs like this:
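MIG/CXCL9 measured by ELISA 24 h after dosing primary human skin fibroblasts. Activity fitted in both directions against DMSO controls. Cytotoxicity was checked in parallel cultures by SRB staining read at 560 nm.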

Read-out in test [7]: Matrix Metallopeptidase 1 (MMP1), MMP1 (gene 4312)
Briefly: BSK_hDFCGF_MMP1: BioMAP Diversity Plus: hDFCGF Assay for Matrix Metallopeptidase 1 (MMP1) Biomarker Activity (AID 2283064). As to conditions: primary human foreskin fibroblasts; actives raise or lower the signal. In a few lines: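 Primary human foreskin fibroblasts in the hDFCGF system were dosed with test chemical, and MMP1 was measured by ELISA 24 h later. Values come from bidirectional curve fitting against the DMSO baseline.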

Read-out in test [8]: Vascular cell adhesion molecule 1 (VCAM1), VCAM1 (gene 7412)
Kind of test: BSK_hDFCGF_VCAM1: BioMAP Diversity Plus: hDFCGF Assay for Vascular cell adhesion molecule 1 (VCAM1) Biomarker Activity (AID 2283065).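 Further: VCAM-1 protein level quantified by ELISA after 24 h chemical exposure.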 As to conditions: primary human foreskin fibroblasts; actives raise or lower the signal. In a few lines:
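Human foreskin fibroblast primary cells dosed with chemical, VCAM-1 measured by ELISA at 24 h. Bidirectional curve fitting relative to DMSO as negative control/baseline.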

Read-out in test [9]: Plasminogen activator inhibitor-1 (PAI1), SERPINE1 (gene 5054)
Kind of test: BSK_hDFCGF_PAI1: BioMAP Diversity Plus: hDFCGF Assay for Plasminogen activator inhibitor-1 (PAI1) Biomarker Activity (AID 2283066). To be noted: primary human foreskin fibroblasts; actives raise or lower the signal. In a few lines:
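Human foreskin fibroblasts in the hDFCGF system were dosed with compound for 24 h; PAI-1 was quantified by ELISA. Bidirectional curve fitting used DMSO as negative control and baseline.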

Read-out in test [10]: Interferon-gamma inducible Protein 10 (IP10), CXCL10 (gene 3627)
Kind of test: BSK_KF3CT_IP10: BioMAP Diversity Plus: KF3CT Assay for Interferon-gamma inducible Protein 10 (IP10) Biomarker Activity (AID 2283068). As to conditions: primary human keratinocytes with fibroblasts; actives raise or lower the signal. In a few lines: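 ELISA read-out of IP-10 after 24 h chemical dosing of human skin primary co-culture (keratinocytes, foreskin fibroblasts). Gain or loss of signal relative to DMSO, bidirectional curve fit.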

The nature of test [11]: BSK_KF3CT_SRB: Viability Assessment in the BioMAP Diversity Plus: KF3CT Assay (AID 2283069).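 Further: total protein by sulforhodamine B staining as a cytotoxicity measure; read 24 h after compound addition.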 As to conditions: primary human keratinocytes with fibroblasts. In a few lines: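 Human primary keratinocyte plus foreskin fibroblast co-culture exposed to chemicals for 24 h. Total protein measured by 0.1% sulforhodamine B staining after 10% TCA fixation, read at 560 nm; bidirectional fitting versus DMSO baseline.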

Read-out in test [12]: Interleukin-1 alpha (IL1a), IL1A (gene 3552)
Kind of test: BSK_KF3CT_IL1a: BioMAP Diversity Plus: KF3CT Assay for Interleukin-1 alpha (IL1a) Biomarker Activity (AID 2283070). As to conditions: primary human keratinocytes with fibroblasts; actives raise or lower the signal. In short, it runs like this:
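Human keratinocyte plus foreskin fibroblast primary co-culture, sampled 24 h after chemical dosing. IL-1a measured by ELISA; responses fitted bidirectionally against DMSO baseline (negative control), so gain or loss of signal both count.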

Read-out in test [13]: Matrix Metallopeptidase 9 (MMP9), MMP9 (gene 4318)
Briefly: BSK_KF3CT_MMP9: BioMAP Diversity Plus: KF3CT Assay for Matrix Metallopeptidase 9 (MMP9) Biomarker Activity (AID 2283074).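 On AC50: MMP9 protein level quantified by ELISA in the co-culture.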 As to conditions: primary human keratinocytes with fibroblasts; actives raise or lower the signal. In a few lines:
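Keratinocyte plus foreskin fibroblast human primary skin co-culture was dosed with chemical and MMP-9 was quantified by ELISA 24 h later. Bidirectional curve fitting used DMSO as negative control and activity baseline.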

Read-out in test [14]: urokinase plasminogen activator (uPA), PLAU (gene 5328)
Briefly: BSK_KF3CT_uPA: BioMAP Diversity Plus: KF3CT Assay for urokinase plasminogen activator (uPA) Biomarker Activity (AID 2283075). As to conditions: primary human keratinocytes with fibroblasts; actives raise or lower the signal. In a few lines:
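Human keratinocyte plus foreskin fibroblast primary co-culture exposed to chemical for 24 h. uPA levels were quantified by ELISA, and activity was fitted bidirectionally against a DMSO negative-control baseline.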

Read-out in another test: CD40, CD40 (gene 958)
Briefly: BSK_LPS_CD40: BioMAP Diversity Plus: LPS Assay for CD40 Biomarker Activity (AID 2283076). As to conditions: primary human HUVEC with PBMC; actives raise or lower the signal. In short, it runs like this: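 HUVEC plus PBMC co-culture stimulated with LPS; CD40 quantified by ELISA 24 h after compound dosing. Fitting was bidirectional relative to DMSO. SRB staining of parallel cultures flagged overt cytotoxicity.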

Read-out in test [15]: E-selectin (Homo sapiens) (UniProt P16581)
Briefly: BSK_LPS_Eselectin: BioMAP Diversity Plus: LPS Assay for Eselectin Biomarker Activity (AID 2283077). As to conditions: primary human HUVEC with PBMC; actives raise or lower the signal. In short, it runs like this:
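Human umbilical vein endothelial cells co-cultured with PBMC under LPS stimulation; cell-surface E-selectin measured by ELISA 24 h after dosing. Change in either direction versus DMSO, with SRB total-protein staining in parallel cultures for cytotoxicity.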

Test [16] is described as follows: BSK_LPS_SRB: Viability Assessment in the BioMAP Diversity Plus: LPS Assay (AID 2283079).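 Further: total protein by sulforhodamine B absorbance as a cytotoxicity measure; measured one day after compound addition.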 To be noted: primary human HUVEC with PBMC. In short, it runs like this: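 Co-culture of human umbilical vein endothelial cells and PBMC, read 24 h after dosing. Total protein by 0.1% SRB staining after 10% TCA fixation, absorbance at 560 nm; bidirectional fit against DMSO.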

Read-out in test [17]: Macrophage colony-stimulating factor (MCSF), CSF1 (gene 1435)
Briefly: BSK_LPS_MCSF: BioMAP Diversity Plus: LPS Assay for Macrophage colony-stimulating factor (MCSF) Biomarker Activity (AID 2283083). To be noted: primary human HUVEC with PBMC; actives raise or lower the signal. In short, it runs like this:
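HUVEC–PBMC co-culture, M-CSF measured by ELISA 24 h after chemical dosing. Fitted in both directions relative to DMSO as negative control; overt cytotoxicity assessed by SRB total-protein staining in parallel cultures.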

Read-out in test [18]: Tissue Factor, F3 (gene 2152)
Briefly: BSK_LPS_TissueFactor: BioMAP Diversity Plus: LPS Assay for Tissue Factor Biomarker Activity (AID 2283084). As to conditions: primary human HUVEC with PBMC; actives raise or lower the signal. In short, it runs like this: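 Human umbilical vein endothelial cells co-cultured with PBMC were dosed with compound. Cell-surface CD142 was measured by ELISA 24 h later. Activity was fitted bidirectionally against DMSO, with SRB total-protein staining in parallel cultures for cytotoxicity.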

Read-out in test [19]: Tumor necrosis factor (Homo sapiens) (UniProt P01375)
Briefly: BSK_LPS_TNFa: BioMAP Diversity Plus: LPS Assay for Tumour Necrosis Factor alpha (TNFa) Biomarker Activity (AID 2283085).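 On AC50: TNFa protein level quantified by ELISA in the co-culture.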 To be noted: primary human HUVEC with PBMC; actives raise or lower the signal. In short, it runs like this: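 Human umbilical vein endothelial cells co-cultured with PBMC were exposed to test chemical and TNFa measured by ELISA 24 h after dosing. Bidirectional curve fitting was done relative to DMSO as negative control and baseline.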

Sequence of Tumor necrosis factor (Homo sapiens) (P01375 whole entry, looked up): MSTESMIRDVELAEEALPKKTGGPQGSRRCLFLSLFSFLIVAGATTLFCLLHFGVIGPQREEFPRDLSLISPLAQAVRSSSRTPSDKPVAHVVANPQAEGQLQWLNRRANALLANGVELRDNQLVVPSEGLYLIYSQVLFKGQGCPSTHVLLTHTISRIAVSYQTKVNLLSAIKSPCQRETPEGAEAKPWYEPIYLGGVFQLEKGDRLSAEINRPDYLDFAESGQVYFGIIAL
Sequence of E-selectin (Homo sapiens) (P16581 whole entry, looked up): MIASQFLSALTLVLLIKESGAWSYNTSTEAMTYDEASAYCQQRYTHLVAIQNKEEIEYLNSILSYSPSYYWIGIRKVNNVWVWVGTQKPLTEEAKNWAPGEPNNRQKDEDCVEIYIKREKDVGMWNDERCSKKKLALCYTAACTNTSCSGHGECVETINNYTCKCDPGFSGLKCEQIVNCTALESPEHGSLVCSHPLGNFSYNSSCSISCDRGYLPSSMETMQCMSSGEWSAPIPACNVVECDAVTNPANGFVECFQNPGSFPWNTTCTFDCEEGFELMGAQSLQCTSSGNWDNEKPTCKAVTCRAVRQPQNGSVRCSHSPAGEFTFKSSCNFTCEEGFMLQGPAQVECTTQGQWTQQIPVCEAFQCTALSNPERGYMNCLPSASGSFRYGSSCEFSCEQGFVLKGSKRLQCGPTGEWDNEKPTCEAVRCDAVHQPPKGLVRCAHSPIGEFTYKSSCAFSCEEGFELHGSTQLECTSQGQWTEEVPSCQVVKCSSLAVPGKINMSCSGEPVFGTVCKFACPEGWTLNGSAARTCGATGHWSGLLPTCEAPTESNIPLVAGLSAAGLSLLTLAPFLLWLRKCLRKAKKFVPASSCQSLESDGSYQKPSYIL

In the case of `CCC(C)c1cc([N+](=O)[O-])cc([N+](=O)[O-])c1OC(=O)C=C(C)C` (stereo not given), in test [1], the outcome was inactive. For the same molecule, the AC50 in [2] is 5.09 µM (active); in test [3], 6.13 µM (active); in [4] it was 11.5 µM (active); in [5] it was 12 µM (active); in test [6], 9.88 µM (active); in [7], 12.3 µM (active). Besides, the AC50 was 5.91 µM (active) in [8]; 3.95 µM (active) in test [9]; 13.9 µM (active) in [10]; 31.7 µM (active) in test [11]; 22.8 µM (active) in test [12]; 14.8 µM (active) in test [13]. Also, the AC50 in test [14] is 30.3 µM (active); with CD40, CD40 (gene 958), 7.46 µM (active); in test [15], 13.3 µM (active); in test [16], 13.3 µM (active); in test [17], 13 µM (active); in test [18] it was 33.5 µM (active). Further, in test [19], the concentration at half-maximal activity (AC50) was 34.5 µM (active).
As for `O=c1c2ccccc2c(=O)c2c1cc(Cl)c1[nH]c3c([nH]c12)c(Cl)cc1c(=O)c2ccccc2c(=O)c13`, the result in [1], in test [2], in test [4], in test [5], in test [6] and in test [7] was inactive. The result in [9], in [10], in [11], in test [12], in [13] and in test [14] was inactive. Besides, the outcome in the test with CD40, CD40 (gene 958) was “inactive”; in [15], “inactive”; in test [16] it was “inactive”; in test [17], “inactive”; in test [18] it was “inactive”; in test [19], “inactive”. Further, the half-maximal activity concentration (AC50) is 20 µM (active) in test [3] and 14.4 µM (active) in test [8].
Turning to `Nc1ccc(-c2ccc(N)c(N)c2)cc1N`, the result in test [1], in [2], in test [4], in [5], in [6] and in [7] was inactive. Besides, the outcome was “inactive” in test [9]; “inactive” in [10]; “inactive” in test [11]; “inactive” in test [14]; “inactive” with CD40, CD40 (gene 958); “inactive” in [15]. The outcome in [16], in [17], in [18] and in [19] was inactive. For the same molecule, the half-maximal activity concentration (AC50) in test [3] was 16.1 µM (active); in [8], 11.7 µM (active); in [12], 15.8 µM (active); in test [13], 16.1 µM (active).
